15 compounds from PubChem BioAssay (NCI) can be followed below.

Common to all, as to test: NCI-60 one-dose screen, 48 h (100 = growth as untreated, 0 = no growth, -100 = all killed)
Common to all, as to conditions: 10 µM unless noted

Experiment [1] deals with EKVX NSCLC.
In experiment [2] the test system is SN12C renal.
The test system of experiment [3] is UO-31 renal.
The test system of experiment [4] is TK-10 renal.
In experiment [5] the test system is ACHN renal.
The subject of experiment [6] is CAKI-1 renal.
Experiment [7] concerns A498 renal.
For experiment [8], the system named is CCRF-CEM leukemia.
In experiment [9] the test system is MOLT-4 leukemia.
Experiment [10] has as its system SR leukemia.
In experiment [11] the test system is RPMI-8226 leukemia.
In experiment [12] the test system is OVCAR-8 ovarian.
Experiment [13] relates to OVCAR-5 ovarian.
The subject of experiment [14] is OVCAR-4 ovarian.
In experiment [15] the test system is IGROV1 ovarian.
Experiment [16] has as its system OVCAR-3 ovarian.
The subject of experiment [17] is HS 578T breast.
Experiment [18] concerns T-47D breast.
Experiment [19] concerns SK-OV-3 ovarian.
The test system of experiment [20] is NCI/ADR-RES ovarian.

This is part of a sample that, as a whole, favours compounds with a hit. Of some 83,000 tested, about 20% had one in any assay.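 Method: cells in 96-well plates; compound added at one concentration; 48 h incubation; percent growth measured; values under 10 scored active.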 Unmarked numbers belong to inactive results. Active and inactive are the calls of the source.

Consider `Cc1ccc(CNS(=O)(=O)/N=C2\NC(=O)NC2=C(Cl)Cl)cc1`, for which the growth is 95.6% in [1]; 26.4% in experiment [2]; 84.7% in experiment [3]; 48.8% in experiment [4]; 73% in experiment [5]; 94.6% in experiment [6]. For the same compound, the growth was 56.7% in [7]; 16.1% in experiment [8]; 21% in experiment [9]; 69.5% in experiment [10]; 14.5% in [11]; 91.2% in experiment [12]. The growth in [13] is 96.7%; in [14] it was 98.7%; in [15], 101%; in [16], 88.2%; in experiment [17], 66.1%; in experiment [18], 48.7%.
With `N=C1CC(=O)NN1C(=O)CSc1nc2sc3c(c2c(=O)n1-c1ccc(Cl)cc1)CCCC3`, the growth is 97.8% in experiment [1]; 93.5% in experiment [2]; 70.1% in experiment [3]; 150% in [4]; 94% in [5]; 87.4% in experiment [6]. Also, the growth in [7] is 91.3%; in experiment [8], 103%; in experiment [9] it was 103%; in [10] it was 94%; in [11], 102%; in experiment [12], 100%. For the same compound, the growth was 104% in experiment [13]; 98.2% in experiment [19]; 94.5% in experiment [15]; 122% in experiment [16]; 94.5% in experiment [17]; 115% in experiment [20]. For the same compound, the growth in experiment [18] was 83.8%.
With `COc1cc(-c2nc3ccc(-c4nnc(SCC(=O)Nc5ccc(C(C)=O)cc5)o4)cc3[nH]2)cc(OC)c1OC`, the growth in experiment [1] was 94%; in experiment [2] it was 92.8%; in experiment [3], 85.2%; in [4], 121%; in experiment [5] it was 98.9%; in experiment [6], 92.7%. Besides, the growth in experiment [7] was 95.4%; in experiment [8], 104%; in experiment [9], 110%; in experiment [10] it was 96.5%; in experiment [11], 108%; in experiment [12], 94.9%. Besides, the growth in experiment [13] is 99.9%; in [19] it was 112%; in experiment [15] it was 99.3%; in [16] it was 119%; in [17], 103%; in [20] it was 107%. For the same compound, the growth in experiment [18] was 103%.
On to `CSc1ccc2c(c1)N(C(=O)/C(C#N)=C/c1c[nH]c3ccccc13)c1ccccc1S2`, for which the growth was 34.8% in [1]; 33.9% in experiment [2]; 50.4% in experiment [3]; 71.3% in [4]; 39.9% in experiment [5]; 38.5% in [6]. Besides, the growth in experiment [7] was 10.8%; in [8], 19%; in experiment [9], 30.5%; in experiment [10] it was 34.4%; in experiment [11], 21.3%; in [12], 52.4%. In addition, the growth is 63.1% in experiment [13]; 40.2% in experiment [15]; 37.5% in experiment [16]; 37.8% in experiment [17]; 29.9% in experiment [18].
Turning to `CN1C(=O)N(c2ccccc2)C2N=C(N/N=C/c3ccccc3)SC21` (stereo not drawn), the growth in experiment [1] is 53.4%; in experiment [2], 38.5%; in [3], 47.4%; in experiment [4], 61.7%; in experiment [5] it was 49.1%; in [6] it was 41.9%. Moreover, the growth in experiment [7] is -18.8% (active); in [8], 17.1%; in experiment [9] it was 25.5%; in experiment [10], 13.6%; in experiment [11], 22.5%; in [12], 25.7%. For the same compound, the growth is 35.1% in experiment [13]; 37.1% in experiment [19]; 38.2% in experiment [15]; 13.2% in [16]; 30.7% in experiment [20]; 32.6% in experiment [18].
As to `CCOC(=O)c1c(NC(=O)c2cccc(C(F)(F)F)c2)sc2cc(O)ccc12`, the growth in experiment [1] is 84.8%; in experiment [2], 89.4%; in experiment [3] it was 60.1%; in [4], 183%; in experiment [5] it was 93.4%; in experiment [6], 96.7%. Also, the growth in experiment [7] was 77.1%; in [8] it was 63.5%; in experiment [9], 81.6%; in experiment [10], 101%; in experiment [11], 73.9%; in [12], 105%. In addition, the growth is 98.4% in experiment [13]; 104% in experiment [14]; 75.7% in experiment [15]; 98.6% in experiment [16]; 64% in [18].
Turning to `COC1CCN(Cc2ccc3c(NNC(=O)c4cnccn4)nc4cc(F)ccc4n23)C1` (stereo not drawn), the growth was 29.9% in [1]; 24.1% in [2]; 18.6% in [3]; 40.8% in experiment [4]; 14.1% in [5]; 16.8% in experiment [6]. The growth in experiment [7] was 30.6%; in [8], 1.87% (active); in [10] it was 1.51% (active); in experiment [11], 20.2%; in experiment [12] it was 14.4%; in [13], 49.9%. Besides, the growth in experiment [14] is 21%; in experiment [19] it was 38.1%; in experiment [15] it was 24.2%; in experiment [16], 5.16% (active); in [17], 68.5%; in experiment [20], 24%. Further, in experiment [18], the growth was 24.2%.
Take `CCN1C(=S)N(c2ccccc2)C2NC(=O)N(/N=C/C=C/c3ccccc3OC)C21` (stereo not drawn): the growth in experiment [1] is 89.7%; in experiment [2], 87.5%; in [3] it was 90.4%; in experiment [4], 105%; in experiment [5] it was 80.1%; in [6] it was 72.6%. Also, the growth is 95% in experiment [7]; 92.3% in [8]; 40.9% in experiment [10]; 92.6% in experiment [11]; 73.1% in experiment [12]; 97.7% in experiment [13]. Further, the growth is 81.1% in experiment [14]; 115% in [19]; 92.1% in experiment [15]; 93.9% in experiment [16]; 78.7% in experiment [17]; 99.4% in experiment [20]. Further, in experiment [18], the growth was 93.3%.
On to `CC(C)NC(=O)c1cc(-c2ccc(NC(=O)Nc3ccc(N4CCOCC4)c(C(F)(F)F)c3)cc2)nc2cccnc12`, for which the growth in experiment [1] is 72.7%; in experiment [2], 69%; in [3], 48.2%; in experiment [4], 143%; in [5] it was 62.7%; in [6], 63.7%. The growth in experiment [7] was 25.6%; in experiment [8], 44.3%; in experiment [9] it was 18.7%; in experiment [10], 10.2%; in experiment [11] it was 14.3%; in [12], 63.7%. In addition, the growth in [13] is 88.1%; in experiment [19], 88.5%; in experiment [15], 66.9%; in experiment [20], 78.4%; in [18] it was 64.2%.
For `COc1ccc(NC(=O)c2sc3nc(-c4cnccn4)cc(-c4cccs4)c3c2N)cc1`, the growth in [1] is 87.6%; in [2], 80.8%; in experiment [3] it was 52.3%; in experiment [4] it was 105%; in experiment [5], 43.8%; in experiment [6] it was 36.4%. Also, the growth in experiment [7] was 49.5%; in experiment [8], 94.6%; in [10] it was 71.6%; in experiment [11] it was 74.2%; in experiment [12], 71.7%; in experiment [13], 93.1%. The growth in experiment [14] is 82.1%; in experiment [19], 23.1%; in [15], 86.3%; in experiment [16] it was 76.8%; in experiment [17], 73.7%; in experiment [20], 78.2%. Further, the growth in [18] is 67.8%.
As for `Cc1ccc(-c2nc(C(Cl)Cl)nc3cc(-c4ccccc4)nn23)cc1`, the growth is -0.218% (active) in experiment [1]; 51.4% in experiment [2]; 45.3% in experiment [3]; 23.7% in experiment [4]; -59.8% (active) in experiment [5]; -22.9% (active) in [6]. The growth was -31.3% (active) in experiment [7]; 37.8% in [8]; 1.15% (active) in [10]; 6.1% (active) in experiment [11]; 10.3% in experiment [12]; -8.77% (active) in experiment [13]. Moreover, the growth was -24% (active) in experiment [14]; -32.4% (active) in experiment [19]; 29.3% in [15]; -42.7% (active) in experiment [16]; 1.87% (active) in experiment [17]; 13.5% in experiment [20]. In addition, the growth in experiment [18] is 51%.
Regarding `O=C(Nc1nc2ccc(O)cc2s1)c1cccc(C(F)(F)F)c1`, the growth in experiment [1] was 55.6%; in experiment [2], 68.9%; in experiment [3] it was 33.4%; in experiment [4], 80.8%; in [5], 53%; in [6], 53%. The growth in experiment [7] was 78.9%; in experiment [8], 31%; in [9] it was 34.6%; in experiment [10], 75.7%; in experiment [11] it was 46.9%; in experiment [12] it was 55.5%. For the same compound, the growth in [13] is 93.4%; in experiment [14] it was 63.6%; in [15] it was 64.4%; in [16] it was 67.2%; in [17], 101%; in experiment [18], 51.3%.
`COc1cccc(NC2=CC(=O)C(C)=C(C)C2=O)c1`: the growth is 36.7% in [1]; 80.5% in [2]; 86% in experiment [3]; 135% in [4]; 70.9% in experiment [5]; 93% in experiment [6]. In addition, the growth is 67.2% in [7]; 15.8% in experiment [8]; 17.9% in experiment [9]; 23.2% in experiment [10]; 17.5% in experiment [11]; 16.9% in experiment [12]. For the same compound, the growth is 101% in experiment [13]; 40% in experiment [15]; 0.294% (active) in [16]; 112% in experiment [17]; 47.7% in [18].
For `Clc1ccc(-c2cn3cc(Cc4ccc(Cl)c(Cl)c4)sc3n2)cc1`, the growth was 69.8% in [1]; 76.6% in experiment [2]; 68.1% in experiment [3]; 112% in [4]; 47% in experiment [5]; 42.6% in [6]. The growth was 82.3% in experiment [7]; 79.7% in experiment [8]; 61% in experiment [9]; 94.5% in experiment [10]; 90.9% in [11]; 75.5% in experiment [12]. Moreover, the growth is 83.6% in [13]; 106% in [19]; 62.5% in experiment [15]; 97.5% in experiment [16]; 94.1% in experiment [17]; 88.9% in experiment [20]. Also, the growth in experiment [18] is 50.4%.
With `COc1ccc(C(=O)c2cc(C(=O)/C=C/c3c(Cl)cccc3Cl)c3cc(C)ccn23)cc1`, the growth is 92.1% in experiment [1]; 94.2% in experiment [2]; 96.6% in experiment [3]; 119% in experiment [4]; 101% in experiment [5]; 89.9% in experiment [6]. Also, the growth was 86.4% in experiment [7]; 99.8% in experiment [8]; 96.4% in experiment [9]; 97% in experiment [10]; 92.6% in [11]; 100% in experiment [12]. The growth was 102% in experiment [13]; 106% in experiment [14]; 95.9% in experiment [15]; 103% in experiment [16]; 95.7% in [17]; 91.7% in experiment [18].
